Source: PubChem BioAssay (NCATS)
Inconclusive results are not listed. Where a call stands in place of a potency, no number is given. The source made the active and inactive calls. Calls come from the whole dose curve; as a rule, active = well fitted activation curve with a large enough effect in the repeat runs; inconclusive = weak or mixed curves; inactive = flat fitted curve, though single readings scatter.

Assay: qHTS assay for small molecule agonists of the antioxidant response element (ARE) signaling pathway measured by Nrf2-dependant transcriptional activity (AID 720636)
Settings: ARE-luc HepG2, Nrf2 luciferase reporter, 16 h; series mostly up to 92.4 µM
In short: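 Nrf2-dependent transcription read as ONE-Glo luciferase signal from ARE-luc HepG2 reporter cells after 16 hr compound treatment at 37 C, 5% CO2, in assay medium with 1% dialyzed FBS.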
Potency is the fitted concentration of half-maximal effect.

Structure (SMILES)	Potency
O=C(O)COc1ccc(Cl)cc1	inactive
CCc1nn(C)c(C(=O)NCc2ccc(C(C)(C)C)cc2)c1Cl	inactive
CCC(CC)Nc1c([N+](=O)[O-])cc(C)c(C)c1[N+](=O)[O-]	inactive
C[Si](Cn1cncn1)(c1ccc(F)cc1)c1ccc(F)cc1	inactive
C1=Cc2cccc3cccc1c23	inactive
CC/C(=C(\c1ccccc1)c1ccc(OCCN(C)C)cc1)c1ccc(O)cc1	inactive
CCOP(=O)(OCC)Oc1ccc([N+](=O)[O-])cc1	inactive
CN(c1c(Br)cc(Br)cc1Br)c1c([N+](=O)[O-])cc([N+](=O)[O-])cc1C(F)(F)F	inactive
O=[N+]([O-])c1cc(C(F)(F)F)c(Cl)c([N+](=O)[O-])c1Nc1ncc(C(F)(F)F)cc1Cl	inactive
[CH3][Sn]([Cl])([Cl])[Cl]	inactive
c1ccc2cc3c(ccc4ccccc43)cc2c1	30.6 µM (active)
CCC(C)(c1ccc(O)cc1)c1ccc(O)cc1	inactive
[Cu+2].[O-]c1cccc2cccnc12.[O-]c1cccc2cccnc12	inactive
